High-throughput results as filed in PubChem BioAssay.
GPR151 ag: human GPR151 activation; Q8TDV0; PathHunter beta-arrestin GPR151 cells, luminescence; activation, % at 11.2 µM; actives 1% (n = 650,000); in the data active = activation above about 4.9%;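 also: 0% = median of compound wells and 100% = cells with positive control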
FBW7 act: activators of human E3 ligase FBW7; Q969H0; AlphaScreen FBW7–phospho-cyclin E peptide binding, activator screen; normalized activity (activation), % at 26.1 µM; actives 0.13% (n = 650,000); AID 1259310; in the data active = normalized activity above about 1.9%;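 also: purified mutant Fbw7 with reduced substrate affinity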
MITF primary: blocks human microphthalmia-associated transcription factor; AlphaScreen MITF homodimerization, bead proximity signal; inhibition, % at 2.6 µM; actives 0.91% (n = 650,000); AID 1259374; in the data active = inhibition above about 50%;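 also: 0% = vehicle wells with protein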
TEAD-YAP inh: TEAD-YAP interaction inhibition; HEK-TIYL cells, TEAD-Gal4/YAP UAS-luciferase luminescence; inhibition, % at 9.12 µM; actives 1.4% (n = 640,000); AID 1259422; in the data active = inhibition above about 32%;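 also: 0% = median of test compound wells and 100% = reference inhibitor wells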
Starred values were filed as active, the others as inactive. Rows were chosen to be rich in hits. Some 3.5% of all compounds tested hit in one or more screens of this group.

SMILES | GPR151 ag | FBW7 act | MITF primary | TEAD-YAP inh
CCc1ccc(C(=O)CC(Nc2ccc([N+](=O)[O-])cc2)c2ccc(Br)cc2)cc1 (stereo not drawn) | 1 | 0 | 3 | 14
CCOc1ccc(/C(O)=C2/C(=O)C(=O)N(CCN(C)C)C2c2ccc(C(C)C)cc2)c(C)c1 (stereo not drawn) | -1 | 0 | -1 | 8
Cc1ccccc1OCCOc1cccc(-c2nc3sc4c(c3c(=O)[nH]2)CCCC4)c1 | 2 | 0 | 3 | -35
O=C(Cn1cnc2c(cnn2-c2ccccc2)c1=O)NCc1ccc(F)cc1 | 0 | 0 | -5 | -5
COc1ccc(CCn2cnc3sc4c(c3c2=N)CCCC4)cc1OC | 1 | 0 | -6 | 39*
CCCN1CNC(=S)N(c2ccccc2)C1 | -1 | 0 | 2 | -3
CC(C)C(=O)Nc1cccc(C(=O)Nc2nnc(CCc3ccccc3)s2)c1 | 1 | 0 | 7 | 47*
O=C(NCC1CCCN(Cc2cc(=O)c3ccccc3[nH]2)C1)c1cccnc1 (stereo not drawn) | 1 | 0 | -6 | 0
Cc1ccc(OCC(=O)Oc2cccc(NC(=O)c3ccccc3Cl)c2)cc1C | 0 | 0 | 3 | 61*
CCCNc1nc(-c2ccc(OC)cc2)nc2c1ncn2-c1ccccc1 | 0 | 0 | 9 | -3
COc1ccc(-c2noc(CC(=O)Nc3cccc(Cl)c3)n2)cc1 | -1 | 0 | -4 | 9
Nc1c(Cl)cc(Cl)cc1C(=O)OCC(=O)Nc1ncc(C(F)(F)F)cc1Cl | 0 | 0 | 10 | -9
COc1ccc(C(=O)Nc2sc3c(c2C#N)CC(C)(C)OC3)cc1 | 0 | 0 | -8 | -70
Fc1ccc(-c2cn3c4c(sc3n2)CCCC4)cc1 | -10 | 0 | -10 | 52*
CCOC(=O)c1ccc2nc(C)cc(Nc3cccc(O)c3)c2c1 | -2 | 0 | -2 | 75*
Cc1c(CNC2CCCCC2)c(C(=O)O)c(C)n1Cc1ccc(F)cc1Cl | 0 | 0 | -3 | -4
O=S(=O)(c1ccc2c(c1)N=Cc1c(F)cccc1O2)N1CCOCC1 | 0 | 0 | -11 | 45*
CC(C)(Oc1ccc(Cl)cc1)C(=O)Nc1ncc([N+](=O)[O-])s1 | 1 | 0 | 10 | 36*
Cc1cc(NC(=O)CCc2ccc(C)o2)no1 | 0 | 0 | 5 | 5
NC(=O)c1c(Cl)nc(Cl)c([N+](=O)[O-])c1Cl | -1 | 0 | 5 | 98*
CC(C)(C)c1ccc(C(=O)Nc2nnc(-c3ccccc3Br)s2)cc1 | 2 | 0 | 4 | -5
O=C(Nc1ccc(Cc2ccncc2)cc1)c1ccc(Br)cc1 | 3 | 0 | 6 | 39*
CCCCc1ccc(C(=O)Nc2cnc3ccccc3c2)cc1 | -2 | 0 | 6 | 40*
Cc1cccc(C(=O)NC(=S)Nc2cccc(C(=O)O)c2)c1 | -1 | 0 | -2 | -42
COc1cc(OC)cc(C(=O)N2CCN(c3cc(Cl)ccc3C)CC2)c1 | 0 | 0 | 12 | 54*
SMILES | GPR151 ag | FBW7 act | MITF primary | TEAD-YAP inh
COc1ccc(C2Oc3ccccc3C3=C2C(c2cccs2)n2ncnc2N3)cc1 (stereo not drawn) | 2 | 0 | 2 | 38*
CCOc1cc(S(=O)(=O)NCc2ccncc2)ccc1F | 0 | 1 | 2 | 54*
Cc1cccc(NC(=O)CSc2nc(C)cc(C(F)(F)F)c2C#N)n1 | -2 | 1 | 14 | 88*
CCC(C)Nc1ncnc2ccccc12 (stereo not drawn) | 0 | 0 | -3 | 39*
COc1ccc(C(=O)N/N=C\c2ccc(Br)cc2)cc1OC | -1 | 0 | -1 | 40*
COc1ccc2cc(-c3csc(N)n3)ccc2c1 | -5 | 0 | 10 | 32*
COC(=O)C1=C(O)CC(C(=O)OC)=C(O)C1 | 2 | 0 | -8 | -6
O=[N+]([O-])c1ccccc1-c1cnn(-c2ccccc2)c1 | -1 | 0 | 9 | -52
CN(C)c1ccc(C=Nc2nonc2-c2ccccc2)cc1 | 0 | 0 | -3 | 14
CCn1nc(-c2ccc(Cl)c(Cl)c2)nc2c(=O)n(C)c(=O)nc1-2 | -9 | 0 | 3 | -40
O=C1NC(=S)S/C1=C/c1ccc[nH]1 | 0 | 0 | 13 | 49*
CCOC(=O)N1CCC(NC(=O)c2ccc(N3CC4CC(C3)c3cccc(=O)n3C4)c(NC(=O)c3ccc(C(C)(C)C)cc3)c2)CC1 (stereo not drawn) | 0 | 0 | 1 | -13
O=C1N[C@@H](Cc2ccc(Cl)cc2)C(=O)N2CCN(Cc3ccccc3)C[C@H]12 | 2 | 0 | -1 | 7
Oc1ccc(CCNc2nc(Nc3ccc4ncccc4c3)nc3c2ncn3-c2ccccc2)cc1 | 0 | 0 | 1 | 46*
CCOC(=O)c1c(NC(=O)CSc2nnc(-c3ccco3)o2)sc(C(C)=O)c1C | 0 | 0 | 0 | -6
